This is part of a sample that, as a whole, favours compounds with a hit. Of some 83,000 tested, about 20% had one in any assay.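 Values shown are percent growth following 48 h exposure of cells in 96-well plates to a single concentration of compound; below 10 was considered active.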 Active and inactive are the calls of the source.

The first assay relates to SNB-75 CNS. Put plainly: NCI-60 one-dose screen, 48 h (100 = growth as untreated, 0 = no growth, -100 = all killed). The conditions noted are these: 10 µM unless noted.
`COc1cc2nc(SCc3ccccc3)n(-c3ccc(Cl)cc3)c(=O)c2cc1OC`: the growth is -49.5% (active).

For `Cc1cccc(-c2nc(Nc3cccc(S(N)(=O)=O)c3)c3ccccc3n2)c1`, the growth is 80.3% (inactive).

As to `COc1ccc2[nH]cc(-c3nnc(N)nc3-c3cn(C)c4ncc(Br)cc34)c2c1`, the growth is 31.7% (inactive).

With `CCN(CC)c1ccc(/C=N/Nc2nc(-c3ccc(C)cc3)cs2)c(O)c1`, the growth is 92.1% (inactive).

Regarding `N/C(=N\c1nc2ccccc2s1)NC(=O)Nc1ccccc1Br`, the growth was -33.3% (active).

A further assay deals with SNB-19 CNS. The description is as above. The conditions noted are these: 10 µM unless noted.
For the molecule `Cc1ccc(S(=O)(=O)c2nc(S(=O)(=O)c3ccc(C)cc3)c(Cl)s2)cc1`, the growth was 81.4% (inactive).

With `CCCCSc1nc(Nc2ccc(C(C)=O)cc2)c(C#N)c(-c2ccc(OC)cc2)n1`, the growth is 61.8% (inactive).

With `CCOC(=O)C1=C(N)N(c2ccccc2)C2=C(C(=O)CC(C)(C)C2)C1c1ccc([N+](=O)[O-])cc1` (stereo not drawn), the growth was 94% (inactive).

As to `Cc1cccc(Nc2nc3ccccc3nc2/C=C/c2ccc(F)cc2)c1`, the growth was 92.8% (inactive).

As to `Cc1cccc(NC(=O)CN2CCN(c3ncnc4c3cnn4-c3ccccc3)CC2)c1`, the growth was 83.1% (inactive).

In the case of `Cn1cc(-c2cc3nc(-c4c[nH]c5ccc(Br)cc45)cc(N)n3n2)c2ccccc21`, the growth was -68.1% (active).

For the molecule `C#CCOc1ccc(/C=N/Nc2nc(-c3cc4cc(OC)ccc4oc3=O)cs2)cc1OC`, the growth is 75.3% (inactive).

Take `CC1(C)CC[C@]2(C(=O)O)CC[C@]3(C)C(=CCC4[C@@]5(C)C[C@@H](O)[C@@H]6OC(c7ccc(F)cc7)OC[C@@]6(C)C5CC[C@]43C)C2C1` (stereo partly drawn): the growth is 34.9% (inactive).

In the case of `O=C(NN1C(=O)/C(=C/C=C/c2ccc([N+](=O)[O-])o2)SC1=S)c1cccc(O)c1`, the growth is -96.5% (active).

`Cc1ccc(C(=O)NN2C(=O)/C(=C/C=C/c3ccc([N+](=O)[O-])o3)SC2=S)cc1`: the growth was -100% (active).

Take `N/C(=N\c1nc2ccccc2s1)NC(=O)Nc1c(Cl)cccc1Cl`: the growth was 54.7% (inactive).

Turning to `O=C(CN1C(=O)/C(=C/c2ccccc2Cl)SC1=S)N1CCOCC1`, the growth is 92.4% (inactive).

Regarding `CN(C)c1nc(NCCNS(=O)(=O)c2ccc(C3=Nc4c(N)nc(N)nc4NC(c4ccc(C(F)(F)F)cc4)C3)cc2)nc(Nc2ccc(F)cc2)n1` (stereo not drawn), the growth is 22.9% (inactive).

For `O=C(CSc1nc2ccccc2c(=O)[nH]1)NCCN1CCCCC1`, the growth was 94.6% (inactive).

As to `Cn1cc(-c2nnc(N)nc2-c2c[nH]c3ccc(Br)cc23)c2cc(Br)cnc21`, the growth was 65.5% (inactive).

As for `O=C(O)Cn1c(O)c(/C=C2/C=c3cc4c(cc3=NC2=O)OCCO4)sc1=S`, the growth is 97.9% (inactive).

For `N/C(=N\c1nc2ccccc2s1)NC(=O)Nc1ccc(Cl)cc1Cl`, the growth is -23.5% (active).

In the case of `Cc1ccc(-c2nc(C#N)c(S(=O)(=O)N3CCN(S(=O)(=O)c4ccccc4)CC3)o2)cc1`, the growth is 74.9% (inactive).

With `COc1cccc(-c2nc(Nc3ccc(S(N)(=O)=O)cc3)c3ccccc3n2)c1`, the growth is 50.4% (inactive).

`COc1ccc(/C=C/c2nc3ccccc3n3c(-c4ccc(Cl)cc4)nnc23)cc1`: the growth was 94.7% (inactive).

On to `CNS(=O)(=O)c1ccc(Nc2ccc(C(F)(F)F)cc2)c(-c2cn(C)cn2)c1`, for which the growth was 49.5% (inactive).

Regarding `CCS(=O)(=O)N1CCCC(C(=O)Nc2nc3ccc(NC(=O)c4ccc(F)c(OC)c4F)cc3s2)C1` (stereo not drawn), the growth was 78.9% (inactive).

Take `C#CCOc1cc(N(CC)CC)ccc1C(C(=O)NC(C)(C)C)N(C(=O)C1CCc2cc(F)ccc2O1)c1cc(C)cc(C)c1` (stereo not drawn): the growth was 38.3% (inactive).

With `C#CCOc1ccc(/C=N/Nc2nc(-c3ccc(Cl)cc3)cs2)cc1OC`, the growth is 74.6% (inactive).

Turning to `O=C(COc1ccc2c(c1)CCCC(=O)N2)NCc1ccccc1`, the growth was 89% (inactive).

Regarding `CN(C)c1nc(NCCNS(=O)(=O)c2ccc(C3=Nc4c(N)nc(N)nc4NC(c4ccccc4)C3)cc2)nc(Nc2ccc(F)cc2)n1` (stereo not drawn), the growth was 56.6% (inactive).

For the molecule `CC1(C)CC[C@]2(C(=O)O)CC[C@]3(C)C(=CCC4[C@@]5(C)C[C@@H](O)[C@@H]6OC(c7ccccc7F)OC[C@@]6(C)C5CC[C@]43C)C2C1` (stereo partly drawn), the growth was 20.3% (inactive).

Turning to `Cc1cccc(-c2nc(Nc3ccc(C)c(S(N)(=O)=O)c3)c3ccccc3n2)c1`, the growth is 32.5% (inactive).

As for `COC(=O)C[C@](O)(CCCC(C)(C)O)C(=O)O[C@H]1C(OC)=C[C@@]23CCCN2CCc2cc4c(cc2[C@@H]13)OCO4`, the growth was -26.8% (active).

`Cn1cc(-c2cc(N)n3nc(-c4cn(C)c5ccccc45)cc3n2)c2cc(Cl)ccc21`: the growth is -0.728% (active).

As to `CC1(C)CC[C@]2(C(=O)O)CC[C@]3(C)C(=CCC4[C@@]5(C)C[C@@H](O)[C@@H]6OC(c7ccco7)OC[C@@]6(C)C5CC[C@]43C)C2C1` (stereo partly drawn), the growth was 28.4% (inactive).

As for `Cn1cc(-c2cc3nc(-c4c[nH]c5ccc(Cl)cc45)cc(N)n3n2)c2ccccc21`, the growth was -72.3% (active).

For the molecule `COc1ccc(Cc2nn(CC(=O)N/N=C/c3ccc(F)cc3)c(=O)c3c(C)noc23)cc1`, the growth was 20.1% (inactive).

On to `COc1cc2nc(SCc3ccccc3)n(-c3ccc(Cl)cc3)c(=O)c2cc1OC`, for which the growth is -30% (active).

In the case of `Cc1cccc(-c2nc(Nc3cccc(S(N)(=O)=O)c3)c3ccccc3n2)c1`, the growth was 51.4% (inactive).

For the molecule `COc1ccc2[nH]cc(-c3nnc(N)nc3-c3cn(C)c4ncc(Br)cc34)c2c1`, the growth was 69.6% (inactive).

Consider `CCN(CC)c1ccc(/C=N/Nc2nc(-c3ccc(C)cc3)cs2)c(O)c1`, for which the growth is 89.6% (inactive).

Regarding `N/C(=N\c1nc2ccccc2s1)NC(=O)Nc1ccccc1Br`, the growth is 2.22% (active).

The values above are taken from PubChem BioAssay (NCI).
